This passage reports inhibition results from ChEMBL document CHEMBL1961873, “Compounds: GSK PKIS; Assays: Nanosyn kinase panel” (2012).

For assay [1], the target named is Leukocyte tyrosine kinase receptor (Homo sapiens) (UniProt P29376). As to conditions: at 1 µM.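 Further: each value is the mean inhibition of LTK.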
Assay [2] concerns the target Tyrosine-protein kinase Lyn (Homo sapiens) (UniProt P07948). As to conditions: at 0.1 µM.
Assay [3] shares this target. As to conditions: at 1 µM.
The target is the same in assay [4]. The conditions noted are these: at 0.1 µM. This is another data set of the same source.
For assay [5] the target is unchanged. As to conditions: at 1 µM. The source holds these as a separate data set.
In assay [6] the target is T1, Tyrosine-protein kinase Mer (Homo sapiens) (UniProt Q12866).
T1 sequence (whole entry): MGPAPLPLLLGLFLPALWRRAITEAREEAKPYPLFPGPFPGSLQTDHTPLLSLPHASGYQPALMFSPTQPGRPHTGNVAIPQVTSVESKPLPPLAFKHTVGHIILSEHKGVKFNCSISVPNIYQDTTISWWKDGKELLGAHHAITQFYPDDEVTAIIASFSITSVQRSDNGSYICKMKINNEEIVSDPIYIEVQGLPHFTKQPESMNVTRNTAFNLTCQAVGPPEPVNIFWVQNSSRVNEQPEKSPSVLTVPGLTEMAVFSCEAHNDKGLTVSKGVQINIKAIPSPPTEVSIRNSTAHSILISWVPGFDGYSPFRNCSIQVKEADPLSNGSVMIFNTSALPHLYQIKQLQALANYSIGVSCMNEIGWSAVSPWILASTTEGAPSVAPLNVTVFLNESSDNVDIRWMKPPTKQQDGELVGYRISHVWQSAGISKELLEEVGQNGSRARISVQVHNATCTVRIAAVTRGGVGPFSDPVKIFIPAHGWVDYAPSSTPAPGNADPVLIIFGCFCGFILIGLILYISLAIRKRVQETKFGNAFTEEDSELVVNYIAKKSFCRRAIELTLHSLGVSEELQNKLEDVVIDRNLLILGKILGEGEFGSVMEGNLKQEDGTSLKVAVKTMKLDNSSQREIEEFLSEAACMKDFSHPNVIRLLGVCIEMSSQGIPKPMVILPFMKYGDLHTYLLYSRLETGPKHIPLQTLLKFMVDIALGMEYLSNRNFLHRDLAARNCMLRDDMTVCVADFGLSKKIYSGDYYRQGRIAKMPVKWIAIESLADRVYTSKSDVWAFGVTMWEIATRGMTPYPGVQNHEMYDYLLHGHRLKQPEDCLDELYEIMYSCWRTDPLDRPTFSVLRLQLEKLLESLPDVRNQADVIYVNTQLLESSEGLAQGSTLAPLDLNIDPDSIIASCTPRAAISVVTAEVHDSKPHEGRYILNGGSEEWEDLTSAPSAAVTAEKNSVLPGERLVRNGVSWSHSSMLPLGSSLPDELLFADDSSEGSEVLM
As to conditions: at 0.1 µM.

Assay [7] has as its target T1, Tyrosine-protein kinase Mer (Homo sapiens). The conditions noted are these: at 1 µM.
Assay [8] addresses Hepatocyte growth factor receptor (Homo sapiens) (UniProt P08581). The conditions noted are these: at 0.1 µM.
For assay [9] the target is unchanged. As to conditions: at 1 µM.
The target of assay [10] is T2, Muscle, skeletal receptor tyrosine-protein kinase (Homo sapiens) (UniProt O15146).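 Further: values are mean inhibition of MuSK from the GSK PKIS kinase screening panel.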
T2 sequence (whole entry): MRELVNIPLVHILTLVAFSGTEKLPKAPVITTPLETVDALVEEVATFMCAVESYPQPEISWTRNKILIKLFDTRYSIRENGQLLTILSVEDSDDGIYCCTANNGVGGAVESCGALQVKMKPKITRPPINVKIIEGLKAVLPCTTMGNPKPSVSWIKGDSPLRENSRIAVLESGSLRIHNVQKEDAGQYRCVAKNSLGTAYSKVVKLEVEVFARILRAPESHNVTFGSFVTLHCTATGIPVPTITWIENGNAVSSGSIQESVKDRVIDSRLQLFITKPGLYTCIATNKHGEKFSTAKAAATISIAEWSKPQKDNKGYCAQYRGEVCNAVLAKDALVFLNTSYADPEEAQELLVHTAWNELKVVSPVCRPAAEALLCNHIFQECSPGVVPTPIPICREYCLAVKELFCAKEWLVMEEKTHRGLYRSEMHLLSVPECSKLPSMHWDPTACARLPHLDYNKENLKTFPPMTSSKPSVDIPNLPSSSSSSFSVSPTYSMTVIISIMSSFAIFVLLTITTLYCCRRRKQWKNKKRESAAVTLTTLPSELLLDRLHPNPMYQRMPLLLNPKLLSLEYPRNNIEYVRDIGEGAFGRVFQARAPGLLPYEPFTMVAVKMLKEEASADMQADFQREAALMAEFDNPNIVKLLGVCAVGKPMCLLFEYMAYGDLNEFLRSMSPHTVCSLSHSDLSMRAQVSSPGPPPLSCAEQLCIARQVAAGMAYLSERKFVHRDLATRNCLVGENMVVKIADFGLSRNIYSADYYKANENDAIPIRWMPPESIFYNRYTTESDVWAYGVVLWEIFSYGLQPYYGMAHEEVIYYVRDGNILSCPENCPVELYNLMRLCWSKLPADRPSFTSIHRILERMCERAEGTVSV
As to conditions: at 0.1 µM.

By inhibition is commonly meant the change of the read-out against control, counted positive when it falls.

Leukocyte tyrosine kinase receptor (Homo sapiens), sequence (P29376 whole entry): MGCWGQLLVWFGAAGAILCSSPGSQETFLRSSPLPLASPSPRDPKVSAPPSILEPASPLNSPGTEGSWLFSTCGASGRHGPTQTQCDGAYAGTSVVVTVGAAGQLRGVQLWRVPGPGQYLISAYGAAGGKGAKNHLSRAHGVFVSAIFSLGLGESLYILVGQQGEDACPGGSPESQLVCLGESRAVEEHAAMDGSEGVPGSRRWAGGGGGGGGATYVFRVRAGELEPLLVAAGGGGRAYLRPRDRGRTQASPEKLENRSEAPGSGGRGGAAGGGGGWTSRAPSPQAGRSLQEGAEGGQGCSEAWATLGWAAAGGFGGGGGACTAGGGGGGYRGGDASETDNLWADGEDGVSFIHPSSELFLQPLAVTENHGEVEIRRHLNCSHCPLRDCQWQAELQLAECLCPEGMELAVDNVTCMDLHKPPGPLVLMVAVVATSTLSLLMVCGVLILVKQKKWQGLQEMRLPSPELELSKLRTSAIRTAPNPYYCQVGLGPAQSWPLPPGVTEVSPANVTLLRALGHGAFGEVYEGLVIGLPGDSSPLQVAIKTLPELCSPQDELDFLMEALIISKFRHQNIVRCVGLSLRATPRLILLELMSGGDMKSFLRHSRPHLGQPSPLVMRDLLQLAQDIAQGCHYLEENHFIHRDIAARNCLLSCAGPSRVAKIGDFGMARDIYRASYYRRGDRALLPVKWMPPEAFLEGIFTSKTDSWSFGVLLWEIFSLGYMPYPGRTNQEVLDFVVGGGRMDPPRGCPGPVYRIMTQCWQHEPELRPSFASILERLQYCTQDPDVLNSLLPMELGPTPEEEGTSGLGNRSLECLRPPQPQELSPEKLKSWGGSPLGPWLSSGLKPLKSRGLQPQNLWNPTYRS
Hepatocyte growth factor receptor (Homo sapiens), sequence (P08581 whole entry): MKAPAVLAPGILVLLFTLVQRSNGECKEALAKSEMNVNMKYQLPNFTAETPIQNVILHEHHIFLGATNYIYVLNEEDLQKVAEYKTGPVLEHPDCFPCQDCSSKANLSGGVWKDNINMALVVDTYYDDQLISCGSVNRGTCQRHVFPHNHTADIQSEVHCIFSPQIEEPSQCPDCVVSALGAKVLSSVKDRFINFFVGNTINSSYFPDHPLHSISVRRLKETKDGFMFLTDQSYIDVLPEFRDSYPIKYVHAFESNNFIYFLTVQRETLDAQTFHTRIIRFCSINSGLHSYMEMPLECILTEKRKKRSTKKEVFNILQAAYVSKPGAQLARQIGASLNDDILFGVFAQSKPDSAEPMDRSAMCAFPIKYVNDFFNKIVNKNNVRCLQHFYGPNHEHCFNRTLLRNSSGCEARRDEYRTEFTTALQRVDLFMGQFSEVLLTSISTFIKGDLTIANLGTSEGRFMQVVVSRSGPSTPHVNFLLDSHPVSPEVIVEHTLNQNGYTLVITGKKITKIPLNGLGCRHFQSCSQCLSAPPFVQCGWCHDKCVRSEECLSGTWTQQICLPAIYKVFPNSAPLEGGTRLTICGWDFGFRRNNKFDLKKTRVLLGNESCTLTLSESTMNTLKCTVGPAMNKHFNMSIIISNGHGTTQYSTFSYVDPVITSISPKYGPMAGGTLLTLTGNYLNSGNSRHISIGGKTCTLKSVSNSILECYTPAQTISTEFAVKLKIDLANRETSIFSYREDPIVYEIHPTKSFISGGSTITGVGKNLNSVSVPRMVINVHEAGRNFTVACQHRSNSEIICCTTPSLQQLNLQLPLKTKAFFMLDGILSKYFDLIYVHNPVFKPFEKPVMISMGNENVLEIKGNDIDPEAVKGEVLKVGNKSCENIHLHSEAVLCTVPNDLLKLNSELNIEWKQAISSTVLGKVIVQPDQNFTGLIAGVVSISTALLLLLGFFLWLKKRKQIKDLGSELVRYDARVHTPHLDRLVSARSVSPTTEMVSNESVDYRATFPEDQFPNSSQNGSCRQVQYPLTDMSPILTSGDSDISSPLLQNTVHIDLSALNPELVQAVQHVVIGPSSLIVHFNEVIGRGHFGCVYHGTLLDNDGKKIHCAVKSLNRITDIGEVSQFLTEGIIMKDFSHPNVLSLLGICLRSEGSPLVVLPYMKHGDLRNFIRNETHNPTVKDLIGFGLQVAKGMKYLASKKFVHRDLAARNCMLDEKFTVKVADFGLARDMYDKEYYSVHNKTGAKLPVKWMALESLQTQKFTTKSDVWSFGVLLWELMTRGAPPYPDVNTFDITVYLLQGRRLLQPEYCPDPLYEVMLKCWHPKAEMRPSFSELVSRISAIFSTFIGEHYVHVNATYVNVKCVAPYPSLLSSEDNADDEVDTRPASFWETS
Tyrosine-protein kinase Lyn (Homo sapiens), sequence (P07948 2-512 limits assumed): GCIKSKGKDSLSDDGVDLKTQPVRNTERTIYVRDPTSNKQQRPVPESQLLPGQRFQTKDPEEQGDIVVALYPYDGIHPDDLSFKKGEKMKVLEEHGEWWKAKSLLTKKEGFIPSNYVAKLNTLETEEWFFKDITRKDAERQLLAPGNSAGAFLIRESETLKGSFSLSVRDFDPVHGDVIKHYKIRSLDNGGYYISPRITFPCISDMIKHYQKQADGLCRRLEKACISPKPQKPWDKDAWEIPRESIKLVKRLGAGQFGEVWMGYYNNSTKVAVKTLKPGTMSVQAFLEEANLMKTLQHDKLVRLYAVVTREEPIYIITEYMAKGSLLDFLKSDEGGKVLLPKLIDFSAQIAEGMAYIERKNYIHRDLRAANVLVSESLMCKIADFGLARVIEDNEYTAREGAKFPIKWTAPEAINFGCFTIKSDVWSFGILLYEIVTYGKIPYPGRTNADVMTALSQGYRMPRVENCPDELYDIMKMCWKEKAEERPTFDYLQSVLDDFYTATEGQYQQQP

Regarding `COc1cc2c(cc1Nc1nc(Nc3ccsc3C(N)=O)c3cc[nH]c3n1)N(C(=O)CN(C)C)CCC2`, the inhibition in assay [1] came out at 94.9%; in [2] it was 3.9%; in [3], 5.94%; in assay [4], 2.54%; in [5] it was 2.25%; in assay [6], 1.81%. In addition, the inhibition in assay [7] worked out at 6.9%; in assay [8] it was 6.76%; in assay [9], 7.29%; in [10] it was 3.98%.
`CCn1c(-c2nonc2N)nc2c(C#CC(C)(C)O)ncc(OCC3CCNCC3)c21`: the inhibition was found to be 5.07% in assay [1]; 3.39% in assay [2]; 7.23% in [3]; 1.8% in assay [4]; 5.79% in assay [5]; 1.17% in assay [6]. Besides, the inhibition in [7] was determined as 1.7%; in assay [8] it was 1.64%; in assay [9], 2.5%; in [10] it was 4.04%.
Turning to `NS(=O)(=O)c1ccc(N/C=C2\C(=O)Nc3ccc4ncsc4c32)cc1`, the inhibition was 10.4% in [1]; 6.6% in [2]; 28.3% in [3]; 2.87% in [4]; 22.1% in assay [5]; 0.39% in assay [6]. Also, the inhibition turned out to be 7.72% in assay [7], 14.9% in [8], 43.3% in assay [9] and 11% in [10].
Consider `COc1cccc(COc2cc(-n3cnc4ccccc43)sc2C(N)=O)c1`, for which the inhibition was 2.93% in assay [1]; -0.93% in assay [2]; -1.31% in assay [3]; -1.21% in assay [4]; -1.14% in [5]; -2.89% in [6]. In addition, the inhibition in assay [7] was -0.86%; in assay [8], 4.83%; in assay [9], 2.86%; in assay [10], -1.3%.
As to `Cc1cc(-c2ccco2)cc(C)c1/C=C/c1cncc(-c2nn[nH]n2)c1`, the inhibition in [1] is 1.64%; in assay [2] it was 1.98%; in [3] it was 5.29%; in assay [4], 2.99%; in assay [5], 3.6%; in [6] it was 0.26%. Moreover, the inhibition is 3.44% in [7], 4.92% in assay [8], 3.8% in assay [9] and -1.44% in assay [10].
Regarding `COc1cc(C=NNc2ncnc3c2cnn3Cc2ccccc2)ccc1O`, the inhibition was -1.02% in assay [1]; 7.35% in assay [2]; 41.8% in assay [3]; 3.91% in [4]; 35.4% in assay [5]; 0.56% in [6]. The inhibition in [7] was 6.34%; in [8], -3.62%; in assay [9], 7.19%; in assay [10], -1.07%.
For `Fc1ccc(-c2ncn(C3CCNCC3)c2-c2ccnc(Oc3ccccc3)n2)cc1`, the inhibition in assay [1] came out at 1.61%; in [2] it was 2.38%; in assay [3] it was 2.64%; in assay [4] it was 0.89%; in assay [5] it was 1.56%; in assay [6], 0.77%. Besides, the inhibition came out at 6.11% in [7], 5.19% in [8], 0.34% in assay [9] and 1.71% in assay [10].
Regarding `COc1cccc(-n2ncc3c(N/N=C/c4ccncc4)ncnc32)c1`, the inhibition in [1] came to 6.38%; in assay [2], 49%; in [3] it was 87.5%; in assay [4], 43.2%; in assay [5], 85%; in [6], 6.35%. Also, the inhibition in assay [7] is 39.2%; in assay [8], 18.9%; in [9], 49.5%; in assay [10], 11.1%.
Regarding `CCn1c(-c2nonc2N)nc2c(C#CC(C)(C)O)nc(O[C@@H](CN)c3ccccc3)cc21`, the inhibition in [1] turned out to be 76.6%; in [2] it was 2.08%; in assay [3], 22.1%; in assay [4], 0.81%; in assay [5], 16.8%; in [6], 0.05%. Also, the inhibition in assay [7] is 0.57%; in assay [8], 3.67%; in [9] it was -0.12%; in assay [10], -1.29%.
For the compound `CCn1c(-c2nonc2N)nc2c(C#CC(C)(C)O)ncc(OC[C@@H]3CCCN3)c21`, the inhibition in assay [1] was 2.22%; in assay [2], 2.35%; in [3] it was 1.33%; in assay [4], 1.2%; in assay [5] it was 1.89%; in assay [6], -0.41%. In addition, the inhibition in assay [7] is -0.43%; in [8] it was 5.01%; in assay [9], 5.81%; in assay [10] it was -2.15%.
Regarding `NC(=O)c1sc(-n2cnc3cc(C(F)(F)F)ccc32)cc1OCc1ccccc1Br`, the inhibition was 4.03% in assay [1]; 3.08% in assay [2]; 4.62% in assay [3]; 2.14% in assay [4]; 3.91% in assay [5]; -1.59% in assay [6]. For the same compound, the inhibition in assay [7] was 4.52%; in assay [8], -0.38%; in assay [9], 8.07%; in assay [10], 1.36%.
`NS(=O)(=O)c1ccc(-c2ccc3c(NC(=O)C4CC4)n[nH]c3c2)cc1`: the inhibition in [1] was -0.4%; in [2], 2.87%; in [3], 3.71%; in assay [4] it was 1.42%; in [5] it was 3.29%; in assay [6], 0.15%. Also, the inhibition in assay [7] was 4.26%; in assay [8] it was -4.19%; in [9], 0.32%; in [10] it was 3.88%.
Turning to `CCn1c(-c2nonc2N)nc2c(C#CCN)ncc(OCCCN)c21`, the inhibition is -1.19% in [1]; 0.47% in [2]; 2.24% in assay [3]; 1.28% in [4]; 0.49% in assay [5]; 0.13% in assay [6]. The inhibition in assay [7] stood at 0.01%; in assay [8], 0.78%; in [9], 4.36%; in assay [10] it was 2.41%.
As to `Nc1nonc1-c1nc2cnccc2n1C1CCCCC1`, the inhibition in [1] was 2.35%; in assay [2], -2.05%; in assay [3] it was 1.3%; in [4], -1.46%; in assay [5], -0.59%; in assay [6], -0.72%. Also, the inhibition in [7] is 1.5%; in [8] it was -2.89%; in assay [9] it was 7.05%; in assay [10], -1.73%.
